Here are results for 90 molecules from PubChem BioAssay AID2129 (The Scripps Research Institute Molecular Screening Center, 2009).

Structures are written as SMILES. About 2,200 (0.69%) of roughly 320,000 compounds were called active. Many of the other results were omitted from the sample, so actives are more common in it than they were. Unmarked numbers belong to inactive results.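 The calls were made as follows: active = inhibition above the mean of all tested compounds plus 3 SD, cutoff set per campaign (cut at about 30% in these data); inactive = the rest.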

The target of this experiment is Bcl-2-like protein 1 (Homo sapiens) (UniProt Q07817). The experiment is described as follows: Bcl-xL/Bim BH3 interaction blockers – biochemical, fluorescence polarization, HTS, primary screen (AID 2129).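 Also: 0% = DMSO wells and 100% = unlabeled Bim-BH3 peptide competitor; inhibitors lower millipolarization by displacing the labeled peptide.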 The settings on record: GST-Bcl-xL / FITC-Bim BH3 peptide fluorescence polarization; at 10.9 µM; active compounds read high.
Sequence of Bcl-2-like protein 1 (Homo sapiens) (Q07817 whole entry, looked up): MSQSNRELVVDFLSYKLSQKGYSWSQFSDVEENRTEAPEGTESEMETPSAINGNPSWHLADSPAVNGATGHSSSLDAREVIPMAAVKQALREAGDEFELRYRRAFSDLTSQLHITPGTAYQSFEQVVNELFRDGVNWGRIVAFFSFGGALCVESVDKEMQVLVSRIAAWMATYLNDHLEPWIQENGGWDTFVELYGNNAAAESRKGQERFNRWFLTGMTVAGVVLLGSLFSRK
`O=C(Cc1nc2ccccc2[nH]c1=O)c1ccc(Cl)cc1`: the inhibition (usually the drop in the measured response relative to a control, in per cent) is 34.1% (active).

On to `CCOC(=O)c1c(-c2ccccc2)oc2cc(Br)c(O)c(C=O)c12`, for which the inhibition is 11.5%. With `C=C1c2c(Cl)ccc(O)c2C(O)=C2C(=O)[C@]3(O)C(O)=C(C(N)=O)C(=O)[C@@H](N(C)C)[C@@H]3[C@@H](O)C12` (stereo not given in full) the figure was 31.6% (active). With `COc1ccccc1N1CC(C(=O)NCCN2C(=O)S/C(=C\c3cccnc3)C2=O)CC1=O` (stereo not given) the figure was 9.93%. With `Cc1c(-c2ccccc2)nc(N)c(C#N)c1-c1cccs1` the figure was 8.08%; with `O=C(O)CC/C(=N\NC(=O)c1ccc(F)cc1)c1ccc(Br)cc1`, 2.98%.

In the case of `O=c1[nH]c(N2CCOCC2)nc2ccccc12`, the inhibition was 3.04%. With `Cc1nc([N+](=O)[O-])c(NCCCO)n1Cc1ccccc1` the figure was 8.64%; with `CCC(CC)c1nnc(NC(=O)/C=C/c2ccco2)s1`, 4.39%; with `O=C(c1ccc(F)c(S(=O)(=O)N2CCOCC2)c1)N(CCc1ccccc1)Cc1ccccc1`, 31.7% (active). With `CC(=O)CC[C@@H](C)O[C@@H]1OC(C)[C@H](O)CC1O` (stereo not given in full) the figure was 1.11%. For the molecule `CCOCCCNC(=O)C(NC(=O)CNC(=O)c1ccccc1)c1ccc(OC)cc1` (stereo not given), the inhibition was 3.02%.

For `COC/C=C/C1=CC2=CC(=O)C(C)(OC(=O)CCC(=O)OC)C(=O)C2=CO1` (stereo not given), the inhibition is 46.1% (active). Take `CC(=O)n1c(C=Nc2ccccc2)c(O)c2ccccc21`: the inhibition was -15.2%. With `Cc1nn(-c2cc(Cl)ccc2N)c(=O)c2ccccc12` the figure was -0.7%; with `CC[C@]1(O)C[C@@H]2CN(CCc3c([nH]c4ccccc34)[C@@](C(=O)OC)(c3cc4c(cc3OC)N(C)[C@H]3[C@@](O)(C(=O)OC)[C@H](OC(C)=O)[C@]5(CC)C=CCN6CC[C@]43[C@@H]65)C2)C1`, 105% (active); with `Fc1c(F)c(C(F)(F)F)c(F)c(F)c1N1CCN(c2ccc3nnc(C(F)(F)F)n3n2)CC1`, 3.95%. On to `CCc1cccc(C)c1N1C(=O)CN(Cc2ccccc2)C1=S`, for which the inhibition is -7.16%. With `COCCNC(=O)Nc1ccc2nc(-c3ccco3)c(-c3ccco3)nc2c1` the figure was 120% (active).

`O=c1[nH]n2c(-c3ccccc3)nc(O)c2c2ccccc12`: the inhibition was -0.91%. With `COc1ccc2nc(SCc3ccccc3)nc(C)c2c1` the figure was 1.64%. Under `Cc1nn(C(C)(C)C)c(OC(=O)CC(C)C)c1S(=O)(=O)c1ccccc1` stands 2.54%; under `CC(OC(=O)C1CC(=O)N(Cc2ccccc2)C1)C(=O)Nc1ccccc1[N+](=O)[O-]` (stereo not given), 5.02%; under `O=C(COC(=O)c1ccco1)NCc1ccc(Cl)cc1`, 3.7%. Under `COc1ccc2[nH]c(C)c(CCN(Cc3cccs3)C(=S)Nc3ccccc3OC)c2c1` stands 59.5% (active); under `COc1ccccc1C1CCN(c2ccc([N+](=O)[O-])cn2)CC1`, 6.64%. `Cc1ccnc(NC(=O)C2CCN(S(=O)(=O)c3c(C)c(C)cc(C)c3C)CC2)c1`: the inhibition is -0.18%. With `O=[N+]([O-])c1ccc(N2CCNCC2)cc1NCc1cccnc1` the figure was -23.7%; with `Cc1ccc(/C=C(\C#N)C(=O)Nc2cccc3ncccc23)o1`, 102% (active). Under `CCCCCCn1c(CN2CCCC(C)C2)nc2c1c(=O)n(C)c(=O)n2C` (stereo not given) stands -0.05%; under `CC(C)c1ccc(N2CC(C(=O)Nc3nccs3)CC2=O)cc1` (stereo not given), -0.59%; under `C=CCc1ccccc1OCC(=O)N/N=C/c1ccccc1OCC`, 0.68%. Regarding `COc1ccc(CCn2ccc(O)c(Cc3ccc(Cl)cc3Cl)c2=O)cc1OC`, the inhibition was 4.67%. With `Cc1c(-c2ccccc2)cn2c1-c1ccc(C)n1CC2` the figure was 31.6% (active); with `CC(C)N(C(=O)COC(=O)c1ccccc1C(=O)N1CCN(c2ccc(F)cc2)CC1)C(C)C`, 10.7%. Take `Cc1cc(C(=O)NC2CCN(Cc3ccccc3)CC2)n[nH]1`: the inhibition is 1.91%.

As to `COC(=O)C[n+]1cccc2ccccc21`, the inhibition is 173% (active). With `COC(=O)CCCC1=CC2=CC(=O)C(C)(OC(=O)c3cccs3)C(=O)C2=CN1CC(C)C` (stereo not given) the figure was 8.79%. In the case of `COCCNc1nc2nonc2nc1N(C)Cc1ccc(C)cc1`, the inhibition was 0.5%. `CCOC(=O)N1CCN(S(=O)(=O)c2cc(Br)cc3c2N(C(=O)C2CC2)CC3)CC1`: the inhibition is -4.43%. With `C=CCNc1nnc(C)c2ccccc12` the figure was 1.09%. For `CC1(C)CCc2nc(SCc3ccccc3)c(C#N)cc2C1`, the inhibition was 4.14%.

Consider `COc1cc(CN(C)Cc2nc3cc(C(F)(F)F)ccc3c(=O)[nH]2)ccc1OC(F)F`, for which the inhibition was -2.06%. With `O=C(Nc1cc(S(=O)(=O)N2CCOCC2)ccc1OCC(F)(F)F)c1ccc(N2CCCC2=O)cc1` the figure was -2.38%. Under `Cc1ccc(S(=O)(=O)C(C#N)c2nc3ccccc3nc2N2CCCC2)cc1C` (stereo not given) stands 87.6% (active). On to `O=C(CCCn1c(SCC(=O)c2ccccc2)nc2ccccc2c1=O)NCC1CCCO1` (stereo not given), for which the inhibition was -3.16%. For the molecule `CC(=O)N1c2ccc(S(=O)(=O)N3CCC(C(=O)NC4CCCC(C)C4C)CC3)cc2CC1C` (stereo not given), the inhibition is 0.13%. Under `CN(C)NC(=O)C(NC(=O)c1ccc(N)cc1)C12CC3CC(CC(C3)C1)C2` (stereo not given) stands -0.78%; under `CC(C)(C)c1ccc(/C=C2\Oc3c(ccc(O)c3CN3CCN(CCO)CC3)C2=O)cc1`, 53.5% (active); under `O=C(N/N=C\c1cc(Br)c(Br)o1)C1COc2ccccc2O1` (stereo not given), 8.03%. With `Cc1ccc2[nH]c(C(=O)O)c(NC(=O)c3ccccc3[N+](=O)[O-])c2c1` the figure was 3.72%; with `Cc1c(NC(=O)CSc2nnc(-c3cccnc3)n2N)c(=O)n(-c2ccccc2)n1C`, -1.43%; with `FC(F)(F)c1cccc(Nc2ncnc3ccccc23)c1`, -2.73%. With `CCN1C(=O)CS/C1=N\c1nccs1` the figure was 1.94%; with `Cc1ccc2c(Cl)c(C(=O)NCCCn3ccnc3)sc2c1`, 6.22%; with `COc1ccc(C(=O)C2CCCN(C(=O)c3ccc(OC)o3)C2)c(C)c1` (stereo not given), 7.44%. Turning to `CCc1c(C)nc2c(OC)cccc2c1Cl`, the inhibition was 7.8%. Under `CC(C)(C)OC(=O)NCCCC1=CC2=CC(=O)C(C)(OC(=O)c3ccco3)C(=O)C2=CO1` (stereo not given) stands 62.9% (active); under `COc1ccc(CCNC(=O)CCCCCNC(=O)N2CCn3c2nc2ccccc23)cc1OC`, 1.04%. For `Cc1ccc(C2Nc3cccc4cccc(c34)N2)cc1`, the inhibition is 31.7% (active).

For `O=C(c1cc(=O)c2ccccc2o1)N1CCN(c2ccccc2)CC1`, the inhibition was -0.91%. Consider `COC(=O)[C@H](Cc1ccccc1)NC(=O)Nc1ccc(OC)cc1`, for which the inhibition was 0.58%.

Turning to `CCCCC1S/C(=N/N=C/c2cccs2)NC1=O` (stereo not given), the inhibition was 8.02%. With `Cc1ccc(C)c(N2CCN(C(=O)CCCn3c(=O)c4cccn4c4cccnc43)CC2)c1` the figure was 1.63%. Under `O=C(CCn1c(SCC(=O)c2ccccc2)nc2ccccc2c1=O)NCc1ccc(F)cc1` stands 49.4% (active); under `C=CCNc1nnc(SCC(=O)N2CCCCC2)c2ccccc12`, 108% (active); under `O=C(COc1cccc(Cl)c1)NCc1ccccc1`, 3.14%. With `Cc1nnsc1S(=O)(=O)Cc1ccccc1Cl` the figure was 1.84%; with `C/C(Cl)=C\Cn1c(Nc2cccc(C)c2)nc2c1c(=O)n(C)c(=O)n2C`, 3.4%. Take `O=C(NCCCc1ccccc1)C(=O)c1c[nH]c2ccccc12`: the inhibition is 4.6%. With `CCc1ccc(NC(=O)Nc2ccncc2)cc1` the figure was -0.23%; with `CCOC(=O)C1=C(O)/C(=C/c2cc(C)n(-c3ccccc3)c2C)N=C1C`, 35.6% (active); with `CCc1c(-c2ccccc2)nc(N)c(C#N)c1-c1cccs1`, 6.16%. With `COCCNc1nnc(SCC(=O)NNC(=O)c2ccco2)s1` the figure was 4.35%; with `O=C(Nc1nnc(SCc2ccccc2Cl)s1)c1cccc([N+](=O)[O-])c1`, 9.99%; with `COc1cccc2cc(S(=O)(=O)c3ccc(C)cc3)/c(=N/NS(=O)(=O)c3ccc(C)cc3)oc12`, 5.22%. With `Cc1nc2cc(NC(=O)NCc3ccccc3)ccc2o1` the figure was -3.22%; with `Cc1ccc2nc(N3C(=O)C(O)=C(C(=O)c4ccco4)C3c3cccc(O)c3)sc2c1` (stereo not given), 2.1%.

Consider `O=C(CNC(=O)c1ccccc1F)c1ccc(Br)cc1`, for which the inhibition is -3.61%. On to `CCOCCCNc1nc(-c2ccccc2)nc2ccccc12`, for which the inhibition was 1.72%. With `COc1ccc2c(c1)CCc1cn3ncc(C#N)c3nc1-2` the figure was 5.65%.

For the molecule `Cc1c(C(=O)NC2CCCCC2)oc2ccccc12`, the inhibition is -0.72%.

Take `COC(=O)c1sc(=S)n(-c2ccc(Cl)cc2)c1C`: the inhibition was 8.78%. For `O=C(CSc1ncccn1)N1CCCC1`, the inhibition is 1.98%. With `COC(=O)Cc1cc(=O)oc2c(C)c(O)ccc12` the figure was 4.68%; with `Cc1ccc(NC(=O)CSCC(=O)N2CCOCC2)cc1`, 1.4%; with `O=C(NCc1ccncc1)C1CCCN(S(=O)(=O)c2ccc(Br)cc2)C1` (stereo not given), 9.21%. With `Cc1ccc(C(=O)CCC(=O)N(C)CC(=O)Nc2c(Cl)cccc2Cl)cc1` the figure was -0.97%. Regarding `CC1CCCCC1NC(=O)/C(C#N)=C/C=C/c1ccccc1[N+](=O)[O-]` (stereo not given), the inhibition is 7.36%.

As to `O=c1[nH]c(=O)c2nc3ccccc3nc2[nH]1`, the inhibition was 33.4% (active).
